Measurements taken from PubChem BioAssay (EPA / NIEHS).
Records with an inconclusive call do not appear. Active and inactive are the calls of the source. How the source made its calls, unless noted: active means hit-call score of the fitted dose curve at least 0.9, where 1 is the maximum; inactive means score below 0.9.

Legend:
[1] = ATG_CRE_CIS: Attagene CIS-FACTORIAL HepG2 Assay for human cAMP Responsive Element (CRE) binding protein 3 (AID 2282926); conditions: HepG2 CRE cis-reporter, Attagene multiplexed mRNA; actives raise or lower the signal
Summary of the method: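 HepG2 cells transiently transfected with a multiplexed reporter library (CRE-driven unit among them) were dosed for 24 h. Reporter mRNA was quantified by RT-PCR, fluorescent labelling, HpaI digestion and capillary electrophoresis, with bidirectional fitting against DMSO baseline.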

[2] = ATG_DR4_LXR_CIS: Attagene CIS-FACTORIAL HepG2 Assay for human Liver X Receptor (LXR), DR4 submotif (AID 2282929); conditions: HepG2 Attagene DR4 cis-reporter, mRNA transcription; actives raise or lower the signal
Summary of the method: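 Cells were transfected with multiple reporter transcription units, exposed to chemicals for 24 hours, then lysed for RNA. Reporter mRNA induction was measured by RT-PCR with capillary electrophoresis detection and fitted in both directions relative to DMSO.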

[3] = ATG_GLI_CIS: Attagene CIS-FACTORIAL HepG2 Assay for human Zinc Finger Protein GLI1 (AID 2282945); conditions: HepG2, Attagene cis-factorial reporter mRNA, GLI element; actives raise or lower the signal
Summary of the method: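 Bidirectional curve fits relative to DMSO, using reporter mRNA levels from RT-PCR plus capillary electrophoresis. Cells were HepG2 transiently carrying cis-regulated reporter constructs, harvested 24 h after dosing.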

[4] = ATG_GRE_CIS: Attagene CIS-FACTORIAL HepG2 Assay for human Glucocorticoid Response Elements (GRE) (AID 2282947); conditions: HepG2 GRE cis-reporter, Attagene multiplex mRNA; actives raise or lower the signal
Summary of the method: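 Transient MRTU transfection of human HepG2 liver cells; cis-regulated reporters report endogenous factors. 24 h dosing → RNA isolation → RT-PCR → 6-FAM primer extension → HpaI cut → CE fragment analysis. Bidirectional fit, DMSO negative control.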

[5] = target: Hypoxia-inducible factor 1-alpha (Homo sapiens) (UniProt Q16665); assay: ATG_HIF1a_CIS: Attagene CIS-FACTORIAL HepG2 Assay for human Hypoxia Inducible Factor 1 (HIF1A) (AID 2282951); conditions: HepG2 Attagene cis-factorial HIF1a reporter transcription; actives raise or lower the signal
Hypoxia-inducible factor 1-alpha (Homo sapiens), sequence (Q16665 whole entry, looked up): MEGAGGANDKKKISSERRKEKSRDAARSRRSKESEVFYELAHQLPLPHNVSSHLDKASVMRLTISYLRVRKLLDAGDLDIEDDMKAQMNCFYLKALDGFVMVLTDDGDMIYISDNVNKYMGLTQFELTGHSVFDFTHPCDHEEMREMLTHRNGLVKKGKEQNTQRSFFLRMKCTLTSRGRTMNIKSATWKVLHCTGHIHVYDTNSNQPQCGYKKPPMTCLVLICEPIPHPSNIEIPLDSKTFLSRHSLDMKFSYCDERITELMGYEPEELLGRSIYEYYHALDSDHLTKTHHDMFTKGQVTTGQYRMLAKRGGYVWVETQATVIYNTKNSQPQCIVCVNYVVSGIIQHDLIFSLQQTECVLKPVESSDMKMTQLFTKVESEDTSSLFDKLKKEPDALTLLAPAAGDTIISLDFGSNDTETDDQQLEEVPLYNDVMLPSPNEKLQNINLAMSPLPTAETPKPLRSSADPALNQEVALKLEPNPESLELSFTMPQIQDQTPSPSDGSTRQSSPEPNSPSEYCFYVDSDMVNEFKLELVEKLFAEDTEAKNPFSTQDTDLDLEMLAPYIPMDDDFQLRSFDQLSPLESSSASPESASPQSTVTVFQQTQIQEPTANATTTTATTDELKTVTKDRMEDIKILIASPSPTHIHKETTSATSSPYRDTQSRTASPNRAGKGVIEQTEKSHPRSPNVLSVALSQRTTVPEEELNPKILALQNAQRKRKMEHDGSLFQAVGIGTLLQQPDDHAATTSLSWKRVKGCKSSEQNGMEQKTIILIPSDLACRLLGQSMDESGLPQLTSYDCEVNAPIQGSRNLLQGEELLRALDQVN
Summary of the method: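 Measures endogenous transcription-factor activity through cis-regulated reporter mRNA in HepG2. Cells dosed 24 h; transcripts quantified by RT-PCR with 6-FAM-labelled products separated by capillary electrophoresis; DMSO serves as negative control.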

[6] = target: Hepatocyte nuclear factor 6 (Homo sapiens) (UniProt Q9UBC0); assay: ATG_HNF6_CIS: Attagene CIS-FACTORIAL HepG2 Assay for human Hepatocyte Nuclear Factor 6 (HNF6) (AID 2282952); conditions: HepG2 Attagene cis-factorial HNF6 reporter transcription; actives raise or lower the signal
Hepatocyte nuclear factor 6 (Homo sapiens), sequence (Q9UBC0 whole entry, looked up): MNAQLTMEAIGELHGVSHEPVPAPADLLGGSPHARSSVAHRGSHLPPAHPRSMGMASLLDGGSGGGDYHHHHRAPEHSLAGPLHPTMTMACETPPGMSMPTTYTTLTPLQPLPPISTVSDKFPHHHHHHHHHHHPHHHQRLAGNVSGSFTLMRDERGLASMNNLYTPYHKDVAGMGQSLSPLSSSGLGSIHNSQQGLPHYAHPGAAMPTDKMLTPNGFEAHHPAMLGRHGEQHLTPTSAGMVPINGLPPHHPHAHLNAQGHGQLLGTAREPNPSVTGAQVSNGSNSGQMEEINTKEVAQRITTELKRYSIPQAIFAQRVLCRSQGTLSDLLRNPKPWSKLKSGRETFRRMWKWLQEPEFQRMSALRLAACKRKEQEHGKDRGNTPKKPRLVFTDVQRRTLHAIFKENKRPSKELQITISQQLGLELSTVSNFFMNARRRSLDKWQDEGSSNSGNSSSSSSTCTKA
Summary of the method: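 HepG2 cells transiently transfected with cis-element-driven multiple reporter transcription units, dosed 24 h; reporter mRNA quantified by RT-PCR, FAM primer extension, HpaI digestion and capillary electrophoresis; bidirectional fit versus DMSO baseline.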

[7] = target: Heat shock factor protein 1 (Homo sapiens) (UniProt Q00613); assay: ATG_HSE_CIS: Attagene CIS-FACTORIAL HepG2 Assay for human Heat Shock Transcription Factor 1 (HSE) (AID 2282953); conditions: HepG2 HSE cis-reporter, Attagene RNA transcription; actives raise or lower the signal
Heat shock factor protein 1 (Homo sapiens), sequence (Q00613 whole entry, looked up, the tested form may be a part): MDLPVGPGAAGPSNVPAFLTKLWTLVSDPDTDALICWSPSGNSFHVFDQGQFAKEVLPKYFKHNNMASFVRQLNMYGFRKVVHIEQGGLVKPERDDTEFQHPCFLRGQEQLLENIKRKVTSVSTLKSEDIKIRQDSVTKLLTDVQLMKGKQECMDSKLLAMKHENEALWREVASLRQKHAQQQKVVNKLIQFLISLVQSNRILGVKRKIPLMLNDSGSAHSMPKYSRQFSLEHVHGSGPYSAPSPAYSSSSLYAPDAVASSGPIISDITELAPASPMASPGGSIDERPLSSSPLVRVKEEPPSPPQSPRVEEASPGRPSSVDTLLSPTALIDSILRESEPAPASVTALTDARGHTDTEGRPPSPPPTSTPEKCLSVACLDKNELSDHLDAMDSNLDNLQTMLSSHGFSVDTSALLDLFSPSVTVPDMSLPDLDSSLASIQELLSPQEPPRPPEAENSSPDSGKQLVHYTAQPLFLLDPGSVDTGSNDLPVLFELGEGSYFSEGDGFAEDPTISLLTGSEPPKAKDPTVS
Summary of the method: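 Cells were transfected with cis-element-driven reporter constructs, dosed for 24 h, then total RNA was reverse-transcribed and reporter cDNA amplified, FAM-labelled and digested with HpaI. Fragments were resolved by capillary electrophoresis; gain or loss was fitted against DMSO.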

[8] = ATG_TA_CIS: Attagene CIS-FACTORIAL HepG2 Assay for human TA Basal Promoter (AID 2282964); conditions: HepG2 Attagene CIS-factorial TA basal promoter reporter; actives raise or lower the signal
Summary of the method: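 Steps: transfect HepG2 with MRTUs; dose 24 h; isolate RNA, DNase-treat, reverse-transcribe; PCR and FAM-label reporter cDNA; digest with HpaI 2h at 37 C; run capillary electrophoresis. Activity fitted both directions against DMSO.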

[9] = ATG_TCF_b_cat_CIS: Attagene CIS-FACTORIAL HepG2 Assay for human T-Cell-Factor with beta-catenin (TCF/b-cat) (AID 2282965); conditions: HepG2 TCF/beta-catenin cis-reporter transcription, actives raise or lower the signal
Summary of the method: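 Endogenous TCF/LEF activity read as reporter transcript level via RT-PCR and capillary electrophoresis fluorescence in transfected HepG2, 24 h exposure; gain or loss of signal fitted against DMSO controls.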

[10] = ATG_TGFb_CIS: Attagene CIS-FACTORIAL HepG2 Assay for human Transforming Growth Factor (TGF) (AID 2282967); conditions: HepG2 Attagene CIS TGFb reporter, mRNA transcription; actives raise or lower the signal
Summary of the method: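 Cells were dosed for 24 hours, after which total RNA was reverse-transcribed and reporter sequences amplified, labeled and sized by capillary electrophoresis. Activity was fitted in both directions against DMSO.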

[11] = target: Transcriptional activator Myb (Homo sapiens) (UniProt P10242); assay: ATG_Myb_CIS: Attagene CIS-FACTORIAL HepG2 Assay for human Myeloblastosis (Myb) Proto-Oncogene Transcription Factor (AID 2282986); conditions: HepG2 Attagene CIS-FACTORIAL Myb reporter transcription; actives raise or lower the signal
Transcriptional activator Myb (Homo sapiens), sequence (P10242 whole entry, looked up): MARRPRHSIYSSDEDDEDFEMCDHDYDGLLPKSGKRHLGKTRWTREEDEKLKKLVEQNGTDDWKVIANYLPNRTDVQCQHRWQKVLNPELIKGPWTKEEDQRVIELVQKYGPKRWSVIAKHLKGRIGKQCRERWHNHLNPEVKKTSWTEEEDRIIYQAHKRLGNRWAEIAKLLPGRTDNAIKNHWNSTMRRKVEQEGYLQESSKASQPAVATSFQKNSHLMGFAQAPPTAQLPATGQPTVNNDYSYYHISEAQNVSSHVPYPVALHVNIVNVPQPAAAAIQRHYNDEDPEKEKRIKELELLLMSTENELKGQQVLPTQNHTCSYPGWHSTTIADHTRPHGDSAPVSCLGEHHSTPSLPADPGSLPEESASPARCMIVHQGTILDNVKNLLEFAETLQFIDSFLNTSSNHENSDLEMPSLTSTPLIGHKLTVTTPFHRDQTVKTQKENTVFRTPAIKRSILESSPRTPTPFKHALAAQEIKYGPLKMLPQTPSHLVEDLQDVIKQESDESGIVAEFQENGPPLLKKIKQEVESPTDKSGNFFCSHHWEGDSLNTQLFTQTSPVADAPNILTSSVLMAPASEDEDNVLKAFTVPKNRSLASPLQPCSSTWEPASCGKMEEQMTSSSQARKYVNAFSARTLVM
Summary of the method: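 Steps: transfect HepG2 with cis-regulated reporter units; dose with chemical for 24 h; isolate RNA, reverse-transcribe, PCR-amplify and FAM-label reporter sequences; digest with HpaI; resolve by capillary electrophoresis. Activity fitted in both directions relative to DMSO.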

[12] = target: Nuclear respiratory factor 1 (Homo sapiens) (UniProt Q16656); assay: ATG_NRF1_CIS: Attagene CIS-FACTORIAL HepG2 Assay for human Nuclear Respiratory Factor 1 (NRF1) Orphan Gene (AID 2282987); conditions: HepG2 NRF1 cis-element reporter, Attagene multiplex; actives raise or lower the signal
Nuclear respiratory factor 1 (Homo sapiens), sequence (Q16656 whole entry, looked up, the tested form may be a part): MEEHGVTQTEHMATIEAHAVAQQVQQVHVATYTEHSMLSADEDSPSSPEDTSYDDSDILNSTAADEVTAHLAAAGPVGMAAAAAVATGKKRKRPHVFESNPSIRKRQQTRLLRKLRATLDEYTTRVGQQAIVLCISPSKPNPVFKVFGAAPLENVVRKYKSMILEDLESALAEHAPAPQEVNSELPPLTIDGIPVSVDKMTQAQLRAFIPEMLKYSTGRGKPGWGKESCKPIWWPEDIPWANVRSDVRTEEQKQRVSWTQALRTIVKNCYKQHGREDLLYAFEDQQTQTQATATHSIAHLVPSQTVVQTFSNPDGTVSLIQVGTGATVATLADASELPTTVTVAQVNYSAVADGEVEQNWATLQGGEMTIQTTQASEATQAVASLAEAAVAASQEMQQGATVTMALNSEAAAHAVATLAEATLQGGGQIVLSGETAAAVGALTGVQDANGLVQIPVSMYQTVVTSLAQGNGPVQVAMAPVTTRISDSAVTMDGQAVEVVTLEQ
Summary of the method: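 Fluorescence intensity of labelled reporter cDNA fragments, resolved by capillary electrophoresis, served as readout for NRF1 cis-element activity. Transiently transfected HepG2 cells were dosed for 24 hours; activity in either direction was fitted against DMSO negative control.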

[13] = ATG_NFI_CIS: Attagene CIS-FACTORIAL HepG2 Assay for human Nuclear Factor I (NFI) (AID 2282989); conditions: HepG2 cis-regulatory reporter, NFI response element transcription; actives raise or lower the signal
Summary of the method: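 HepG2, transient MRTU, 24 h exposure; RNA→cDNA→PCR→FAM label→HpaI→CE fluorescence. Bidirectional fit, DMSO = baseline.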

[14] = target: Myc proto-oncogene protein (Homo sapiens) (UniProt P01106); assay: ATG_Myc_CIS: Attagene CIS-FACTORIAL HepG2 Assay for human Myelocytomatosis (Myc) Proto-Oncogene Transcription Factor (AID 2282990); conditions: HepG2, Attagene cis-reporter transcription factor activity; actives raise or lower the signal
Myc proto-oncogene protein (Homo sapiens), sequence (P01106 whole entry, looked up, the tested form may be a part): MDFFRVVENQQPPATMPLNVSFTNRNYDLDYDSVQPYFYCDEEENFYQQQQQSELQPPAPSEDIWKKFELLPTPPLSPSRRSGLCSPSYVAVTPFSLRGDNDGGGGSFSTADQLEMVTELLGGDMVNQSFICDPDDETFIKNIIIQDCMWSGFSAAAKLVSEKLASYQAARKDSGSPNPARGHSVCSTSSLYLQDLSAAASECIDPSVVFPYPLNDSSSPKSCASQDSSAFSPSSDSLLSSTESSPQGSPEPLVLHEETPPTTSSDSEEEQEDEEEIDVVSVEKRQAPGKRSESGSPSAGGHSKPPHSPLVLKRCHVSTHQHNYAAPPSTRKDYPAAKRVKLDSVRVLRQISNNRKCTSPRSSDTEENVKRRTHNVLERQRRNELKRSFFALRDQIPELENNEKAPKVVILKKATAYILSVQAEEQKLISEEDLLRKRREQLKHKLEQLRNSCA
Summary of the method: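 After 24 h chemical treatment of HepG2 cells carrying multiplexed cis-regulated reporter constructs, reporter transcripts quantified by RT-PCR and capillary electrophoresis of fluorescent fragments. Gain or loss fitted against DMSO baseline.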

[15] = ATG_NRF2_ARE_CIS: Attagene CIS-FACTORIAL HepG2 Assay for human Nuclear Factor Erythroid 2 Related Factor 2 (NFR2) response to Antioxidant Response Elements (ARE) (AID 2282992); conditions: HepG2 Attagene ARE/NRF2 reporter, transcription factor activity; actives raise or lower the signal;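 on AC50: reporter mRNA level measured by RT-PCR and capillary electrophoresis fluorescence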
Summary of the method: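 Multiplexed reporter mRNA profiling in HepG2 after a 24 h chemical exposure. Curves fitted in both directions relative to DMSO negative control.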

[16] = ATG_Oct_MLP_CIS: Attagene CIS-FACTORIAL HepG2 Assay for human Octamer-Binding Transcription Factor (Oct) (AID 2282993); conditions: HepG2 Attagene cis-factorial Oct reporter, mRNA; actives raise or lower the signal
Summary of the method: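 Multiplexed cis-reporter assay in human liver HepG2 cells, 24 h incubation. Reporter RNA amplified and labelled, then resolved by capillary electrophoresis; DMSO serves as negative control and baseline.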

[17] = target: Cellular tumor antigen p53 (Homo sapiens) (UniProt P04637); assay: ATG_p53_CIS: Attagene CIS-FACTORIAL HepG2 Assay for human p53 Transcription Factor (AID 2282994); conditions: HepG2 p53 cis-element reporter, Attagene mRNA; actives raise or lower the signal
Cellular tumor antigen p53 (Homo sapiens), sequence (P04637 whole entry, looked up): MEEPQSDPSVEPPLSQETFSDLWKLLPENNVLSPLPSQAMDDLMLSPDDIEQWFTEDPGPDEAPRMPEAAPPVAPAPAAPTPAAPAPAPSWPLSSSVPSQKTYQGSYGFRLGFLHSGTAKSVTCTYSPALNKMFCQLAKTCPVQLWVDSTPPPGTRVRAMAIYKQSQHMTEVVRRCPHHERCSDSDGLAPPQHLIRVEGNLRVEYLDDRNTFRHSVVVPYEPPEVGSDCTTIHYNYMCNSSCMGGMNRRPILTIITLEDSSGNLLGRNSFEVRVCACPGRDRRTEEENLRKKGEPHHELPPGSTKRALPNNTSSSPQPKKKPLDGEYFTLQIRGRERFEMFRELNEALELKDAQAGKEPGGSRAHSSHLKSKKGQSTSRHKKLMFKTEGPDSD
Summary of the method: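 Multiplexed reporter mRNA assay in human HepG2 liver cells; cis-regulated units report endogenous factor activity. Values come from bidirectional curve fitting against DMSO negative control after 24 h treatment.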

[18] = target: Nuclear receptor subfamily 1 group I member 2 (Homo sapiens) (UniProt O75469); assay: ATG_PXR_TRANS: Attagene TRANS-FACTORIAL HepG2 Assay for human Pregnane X Receptor (PXR) (AID 2283008; active means hit-call score of the fitted dose curve at least 0.9, where 1 is the maximum)
Nuclear receptor subfamily 1 group I member 2 (Homo sapiens), sequence (O75469 whole entry, looked up, the tested form may be a part): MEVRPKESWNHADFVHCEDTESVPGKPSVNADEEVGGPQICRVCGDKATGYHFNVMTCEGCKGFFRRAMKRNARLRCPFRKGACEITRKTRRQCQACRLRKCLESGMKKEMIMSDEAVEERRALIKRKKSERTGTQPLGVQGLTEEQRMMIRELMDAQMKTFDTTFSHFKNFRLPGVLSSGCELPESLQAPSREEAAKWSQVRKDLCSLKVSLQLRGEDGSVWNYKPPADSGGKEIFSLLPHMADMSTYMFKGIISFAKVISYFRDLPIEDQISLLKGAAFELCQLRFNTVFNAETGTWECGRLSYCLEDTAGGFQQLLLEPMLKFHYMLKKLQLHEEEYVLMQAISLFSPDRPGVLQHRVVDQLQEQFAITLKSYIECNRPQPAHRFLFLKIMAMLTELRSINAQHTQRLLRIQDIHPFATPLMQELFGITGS
Summary of the method: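 Measures mRNA induction of a GAL4-UAS-driven reporter in human HepG2 cells transiently expressing PXR fused to Gal4, following 24 h treatment. DMSO served as negative control and baseline.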

[19] = target: Transcription factor E2F1 (Homo sapiens) (UniProt Q01094); assay: ATG_E2F_CIS: Attagene CIS-FACTORIAL HepG2 Assay for human E2F Transcription Factor 1 (AID 2282935); conditions: HepG2 Attagene cis-reporter, E2F reporter RNA transcripts; actives raise or lower the signal
Transcription factor E2F1 (Homo sapiens), sequence (Q01094 whole entry, looked up): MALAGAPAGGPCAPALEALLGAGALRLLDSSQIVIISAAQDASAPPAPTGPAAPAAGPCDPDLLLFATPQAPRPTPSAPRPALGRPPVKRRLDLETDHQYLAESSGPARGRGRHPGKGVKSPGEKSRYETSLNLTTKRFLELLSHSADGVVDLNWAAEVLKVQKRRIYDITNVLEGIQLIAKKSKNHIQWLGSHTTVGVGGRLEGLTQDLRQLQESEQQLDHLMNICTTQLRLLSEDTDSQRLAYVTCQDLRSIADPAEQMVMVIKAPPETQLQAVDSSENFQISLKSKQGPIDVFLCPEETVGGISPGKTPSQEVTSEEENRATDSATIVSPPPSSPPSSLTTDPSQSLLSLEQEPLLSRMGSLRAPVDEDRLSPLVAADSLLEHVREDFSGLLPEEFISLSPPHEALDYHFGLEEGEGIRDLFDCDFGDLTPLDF
Summary of the method: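 Cis-element reporter mRNA induction in transiently transfected HepG2, 24 h exposure. Activity fitted in both directions relative to DMSO negative control.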

[20] = ATG_XTT_Cytotoxicity: Cytotoxicity Assessment in the Attagene TRANS-FACTORIAL HepG2 Assay (AID 2283584; active means hit-call score of the fitted dose curve at least 0.9, where 1 is the maximum)
Summary of the method: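 HepG2 human liver cells, transiently transfected with multiple GAL4-UAS reporter units, were dosed and read at 24 h by XTT as cell number. Loss of signal was fitted relative to DMSO negative control baseline.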

Measured: AC50

CC/C=C\CC/C=C/C(OCC)OCC
active: [7] 156 µM | [15] 26.2 µM | [17] 187 µM
inactive: [1] | [2] | [3] | [4] | [5] | [6] | [8] | [9] | [10] | [11] | [12] | [13] | [14] | [16] | [18]

Oc1cccc2ccccc12
active: [15] 4.38 µM
inactive: [1] | [2] | [19] | [3] | [4] | [5] | [6] | [7] | [8] | [11] | [12] | [13] | [14] | [16] | [17] | [18] | [20]

F[B-](F)(F)F
inactive: [1] | [2] | [19] | [3] | [5] | [6] | [7] | [8] | [9] | [10] | [11] | [12] | [13] | [14] | [15] | [16] | [18]

O=C(O)/C=C/C(=O)O
inactive: [1] | [2] | [19] | [3] | [4] | [5] | [6] | [7] | [9] | [11] | [12] | [13] | [14] | [15] | [16] | [17] | [20]

CC(C)CC(=O)O
inactive: [1] | [2] | [3] | [4] | [5] | [6] | [7] | [8] | [9] | [11] | [12] | [13] | [14] | [15] | [16] | [17] | [20]

CCCCCCCCCC/C=C/C1CC(=O)OC1=O (stereo unspecified)
active: [10] 100 µM | [15] 79.8 µM
inactive: [1] | [2] | [19] | [3] | [4] | [5] | [6] | [7] | [8] | [9] | [11] | [12] | [13] | [14] | [16] | [17] | [20]

COC(=O)/C=C\C(=O)OC
active: [4] 128 µM | [6] 128 µM | [15] 10.5 µM
inactive: [1] | [2] | [3] | [5] | [7] | [8] | [9] | [10] | [11] | [12] | [13] | [14] | [16] | [17] | [18] | [20]

O=C(O)Cc1c[nH]c2ccccc12
active: [15] 74.1 µM
inactive: [1] | [2] | [19] | [3] | [4] | [5] | [6] | [7] | [8] | [9] | [10] | [11] | [12] | [13] | [14] | [16] | [17] | [18]

CC/C=C\CCO
inactive: [1] | [2] | [19] | [4] | [5] | [6] | [7] | [8] | [9] | [10] | [11] | [12] | [13] | [14] | [15] | [16] | [17] | [20]

CC[N+](CC)(CC(=O)Nc1c(C)cccc1C)Cc1ccccc1
inactive: [1] | [2] | [19] | [3] | [5] | [6] | [8] | [9] | [10] | [11] | [12] | [13] | [14] | [15] | [16] | [18] | [20]

CCCCOC(=O)COc1ccc(Cl)cc1Cl
inactive: [1] | [2] | [3] | [5] | [6] | [7] | [8] | [9] | [10] | [11] | [12] | [13] | [15] | [16] | [17] | [18] | [20]

NCc1ccccc1
inactive: [1] | [2] | [19] | [3] | [4] | [5] | [6] | [7] | [8] | [9] | [10] | [11] | [12] | [13] | [14] | [15] | [16] | [17] | [20]

Cc1cc(C)c(S(=O)(=O)O)cc1N=Nc1cc(S(=O)(=O)O)c2ccccc2c1O
active: [15] 72.2 µM
inactive: [1] | [2] | [19] | [5] | [6] | [7] | [9] | [10] | [11] | [12] | [13] | [14] | [16] | [17] | [18] | [20]

O=S(=O)(O)c1cccc2ccccc12
inactive: [1] | [2] | [19] | [3] | [4] | [5] | [6] | [7] | [8] | [9] | [10] | [11] | [12] | [13] | [14] | [15] | [16] | [17] | [18]
